# Source: PubChem BioAssay (NCI)
# About 83,000 compounds went through this panel and 20% of them were active in at least one assay; those are over-represented in the sample as a whole.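 Single-dose data. Exposure time 48 hours. Values below 10 considered active.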 Unmarked numbers belong to inactive results. Activity calls are given as the source filed them.
# Experiments:
# Assay in all cases: NCI-60 one-dose screen, 48 h (100 = growth as untreated, 0 = no growth, -100 = all killed)
# Details in all cases: 10 µM unless noted
# HCT-15 colon = tested on: HCT-15 colon
# HT29 colon = tested on: HT29 colon
# SNB-75 CNS = tested on: SNB-75 CNS
# SNB-19 CNS = tested on: SNB-19 CNS
# U251 CNS = tested on: U251 CNS
# PC-3 prostate = tested on: PC-3 prostate
# SK-MEL-5 melanoma = tested on: SK-MEL-5 melanoma
# UACC-62 melanoma = tested on: UACC-62 melanoma
# LOX IMVI melanoma = tested on: LOX IMVI melanoma
# SK-MEL-28 melanoma = tested on: SK-MEL-28 melanoma
SMILES,growth (HCT-15 colon),growth (HT29 colon),growth (SNB-75 CNS),growth (SNB-19 CNS),growth (U251 CNS),growth (PC-3 prostate),growth (SK-MEL-5 melanoma),growth (UACC-62 melanoma),growth (LOX IMVI melanoma),growth (SK-MEL-28 melanoma)
COC(=O)[C@H](Cc1cn(C)cn1)NC(=O)[C@H](Cc1ccccc1)NC(=O)Nc1cc(C(F)(F)F)cc(C(F)(F)F)c1,-77.3% [100 µM] (active),-82.4% [100 µM] (active),-98.2% [100 µM] (active),-95.9% [100 µM] (active),-95.6% [100 µM] (active),-95.6% [100 µM] (active),-97.1% [100 µM] (active),-97.4% [100 µM] (active),-84.7% [100 µM] (active),-96.6% [100 µM] (active)
COC(=O)c1cc2oc(/C=N\NC(=O)c3cc4oc(C)c(C)c4[nH]3)cc2[nH]1,108%,111%,112%,102%,100%,72%,108%,115%,107%,110%
C[C@H]1C(=O)N2c3ccccc3[C@@]3(O)C[C@@H](n4cnc5ccccc5c4=O)C(=O)N1[C@@H]23,109%,120%,98.3%,99.7%,101%,95.6%,123%,98.3%,97.7%,100%
Cc1csc(C#Cc2cncc(O)c2)n1,112%,110%,139%,112%,107%,106%,82.6%,98.7%,116%,111%
CCOC(=O)CCN(c1c(Cl)ssc1=O)C(C)C,113%,102%,97.8%,109%,101%,101%,97.7%,97.8%,94.4%,93.4%
O=c1c2c(=NCCCN3CCCC3)cc3c(=O)n(CCCN4CCCC4)c(=O)c4c(NCCCN5CCCC5)cc(c(O)n1CCCN1CCCC1)c2c4-3,12.9%,-7.75% (active),-83.1% (active),7.13% (active),1.98% (active),11.7%,-66% (active),-52.2% (active),-7.8% (active),-42.3% (active)
CN(C)CCCN=c1cc2c(=O)n(CCCN(C)C)c(=O)c3c(NCCCN(C)C)cc4c(O)n(CCCN(C)C)c(=O)c1c4c3-2,13.7%,-42.2% (active),-66.9% (active),10.7%,3.63% (active),12.1%,-82.4% (active),-49.3% (active),-42.3% (active),-48.6% (active)
CC[C@@H](C)/C=C(C)/C=C/C(O)=C1\C(=O)N[C@@H](Cc2ccc(OC(=O)[C@@](OC)(c3ccccc3)C(F)(F)F)cc2)C1=O,102%,114%,101%,96.6%,83.9%,37.3%,110%,98.9%,50.3%,103%
CCCCc1n(Cc2ccc3ccccc3c2)cc[n+]1Cc1ccc2ccccc2c1,49.5%,-34.4% (active),-18% (active),-22.9% (active),-46.5% (active),-29.7% (active),-97.8% (active),-85.9% (active),-88.2% (active),-55% (active)
COc1ccc(C2CC(c3ccc(Nc4ccnc5cc(Cl)ccc45)cc3)=NN2C(C)=O)cc1 (stereo not given),44.2%,27.4%,75.8%,82.4%,62.8%,53.3%,5.89% (active),54.8%,60.5%,70.2%
FC(F)(F)c1cc(-c2nnc3n2N=C(N2CCCC2)CS3)cc(C(F)(F)F)c1,96.9%,86.2%,29.6%,65.4%,37.6%,84.2%,80.5%,69.1%,84.3%,101%
CCOC1Oc2ccccc2C(=O)/C1=N/c1nccs1 (stereo not given),80%,105%,75.1%,91.7%,82%,67.8%,101%,78.7%,85.2%,99.9%
CNNc1ncnc2c1cnn2-c1ccc(S(N)(=O)=O)cc1,103%,95.2%,104%,105%,98.5%,81.4%,91.2%,100%,97.5%,109%
NS(=O)(=O)c1cc2c(cc1Cl)NC=NS2(=O)=O,102%,94.7%,96.3%,107%,99.7%,100%,107%,103%,99.6%,108%
COc1ccc(C(=O)COc2cccc(/C=C3\CSc4ccc(Cl)cc4C3=O)c2)cc1,70.4%,72.2%,99.3%,91.3%,71.1%,61.9%,67.2%,71.8%,33.1%,114%
O=C(O)C1CCN(S(=O)(=O)c2ccc(-c3ccccc3)cc2)CC1,107%,111%,102%,103%,104%,80.9%,108%,94.5%,103%,91.4%
Cn1cnc([N+](=O)[O-])c1Sc1nc(N)nc2nc[nH]c12,50.3%,47.2%,31.3%,101%,63.6%,56.2%,79.3%,7.35% (active),6.74% (active),84.4%
C[C@@H]1CN(c2nc3c(cc2F)c(=O)c(C(=O)O)cn3C(C)(C)C)C[C@H](C)N1,106%,95.8%,114%,106%,103%,89.1%,92.4%,90%,90.5%,122%
COc1ccc(Oc2ccccc2NC(=O)CNC(=O)c2cccc3ccccc23)cc1,17.2% [5 µM],2.75% [5 µM] (active),41.6% [5 µM],51.4% [5 µM],16.9% [5 µM],21.5% [5 µM],10.3% [5 µM],37.5% [5 µM],22.3% [5 µM],60.6% [5 µM]
CC(=O)N1N=C(c2ccc(Cl)cc2)CC1c1c(C)nn(-c2ccccc2)c1N(C)Cc1ccccc1 (stereo not given),71%,58.5%,80.3%,64.4%,68.6%,39.3%,70.3%,51%,84.1%,88.1%
O=C(/C=C/c1cccc(Nc2ccnc3cc(Cl)ccc23)c1)c1ccc(Cl)cc1,54.8%,21.8%,67.6%,63.2%,49.9%,62.9%,39.6%,50.2%,11.2%,71%
Cc1ccc(C2=NNC(c3sc(Cl)nc3Cl)C2)cc1 (stereo not given),77.3%,107%,96%,92%,99.1%,93.6%,88.9%,89.9%,9.94% (active),102%
Clc1ccc(C2c3ccccc3-c3nccn32)c(Cl)c1 (stereo not given),72.1%,77.9%,83.1%,88.8%,86.3%,64.2%,47.3%,73.2%,76.5%,112%
[N-]=[N+]=NCc1ncc(-c2ccc(C(F)(F)F)cc2)c(NC2CCCCCC2)n1,80.2% [50 µM],69.8% [50 µM],65.8% [50 µM],85.2% [50 µM],73% [50 µM],35.6% [50 µM],84.2% [50 µM],79.2% [50 µM],82.2% [50 µM],98.1% [50 µM]
Cc1cc(=O)[nH]c(/C(=N/Nc2ccccc2)C(=O)c2ccc(Cl)cc2)n1,112%,105%,128%,95.5%,107%,92.6%,92.4%,92%,98.9%,110%
O=C1NC(=O)/C(=C\c2ccco2)S1,100%,114%,97.7%,101%,101%,101%,99.9%,91.7%,91.5%,113%
